Data on 65 molecules can be found in PubChem BioAssay AID504467 (National Center for Advancing Translational Sciences (NCATS), 2011).

The campaign covered roughly 330,000 compounds. About 7,700 (2.3%) were called active. A call without a number means that no potency is given here. Inconclusive results (about 26%) are left out. Calls come from the whole dose curve; as a rule, active = well fitted inhibition curve with a large enough effect; inconclusive = small, poorly fitted or top-dose-only effect, or effect the other way; inactive = flat fitted curve, though single readings scatter. The sample as a whole holds a higher share of actives than the screen did.
Potency is the fitted concentration of half-maximal effect.

A short description of this experiment: qHTS screen for small molecules that inhibit ELG1-dependent DNA repair in human embryonic kidney (HEK293T) cells expressing luciferase-tagged ELG1. Note: nearly all actives have a fitted effect of over 55% in size. The following applies: HEK293T ELG1-luciferase reporter, luminescence, 16 h, DNA damage induced by 5-fluorouridine; series mostly up to 46.1 µM. In a few lines:
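Quantitative HTS, concentration-response format. 2,000 cells/well co-treated with 5-fluorouridine and compound, 16 hr in 5% CO2 at 37 °C; ONE-Glo luminescence read after 30 min.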
On the technique in general: Quantitative high-throughput screening tests each substance at several concentrations.
On to `CC(C)CNC(=O)C1CCCN(S(=O)(=O)c2ccc(-n3cnnn3)cc2)C1` (stereo not given), for which the Potency result was “inactive”.
Consider `COc1ccc(C(CNC(=O)c2ccc(NS(=O)(=O)c3ccc(F)c(C)c3)cc2)N(C)C)cc1` (stereo not given), for which the Potency result was “inactive”.
Turning to `Cc1c(Cl)c([N+](=O)[O-])nn1Cc1ccc(C(=O)N/N=C\c2cc(Cl)ccc2O)o1`, the Potency was 5.17 µM (active).
With `Cc1ccc(Nc2nc(-c3sc(NC(=O)c4ccccc4)nc3C)cs2)cc1` the entry was “inactive”.
The value for `COc1ccc(OC)c(CNC(=O)Cn2nc(C)c3c(C)n(-c4ccc(C)cc4)nc3c2=O)c1` was 8.2 µM (active); that for `CCc1cccc(C)c1N1C(=O)CN(Cc2ccccc2)C1=S` was “inactive”.
The value for `O=C(COC(=O)c1ccc(O)cc1O)c1ccc2c(c1)OCCO2` was “inactive”; that for `CC(=O)N1c2ccc(S(=O)(=O)N3CCC(C(=O)N4CCN(c5ccccc5)CC4)CC3)cc2CC1C` (stereo not given) was “inactive”.
As for `Cc1ccc(N(Cc2ccccc2O)C(=O)c2ccccc2F)cc1`, the Potency result is “inactive”.
With `COCCN(CCOC)C(=S)Nc1ccccc1Cl` the entry was “inactive”; with `O=C(CCS(=O)(=O)Cc1ccccc1)Nc1ccc2c(c1)OCCO2`, “inactive”.
With `CCc1nc(Nc2ccc3nccnc3c2)c2oc3ccccc3c2n1` the figure was 2.59 µM (active); with `Cc1cc(=O)oc2c3c(cc(OCC(=O)N[C@H](C(=O)O)c4ccccc4)c12)OC(C)(C)CC3`, “inactive”; with `Cc1ccc(S(=O)(=O)N2CCC(C)CC2)cc1C(=O)NCc1ccccn1`, “inactive”.
With `O=C(Cn1ccc2cc(S(=O)(=O)N3CCCC3)ccc21)NCc1ccccc1` the entry was “inactive”; with `CCOc1ccc(NC(=O)COc2ccc(C(=O)N3CCC(C(N)=O)CC3)cc2OC)cc1`, “inactive”; with `C=CC[C@@H](CC(=O)N[C@@H](CO)Cc1ccccc1)C(=O)N[C@H](COC(=O)[C@H](CC=C)CC(=O)OC(C)(C)C)Cc1ccccc1`, “inactive”.
On to `CN1CCN(CCC(=O)N/N=C/C=C2\N(C)c3ccccc3C2(C)C)CC1`, for which the Potency result is “inactive”.
The value for `Cc1cccc(S(=O)(=O)N2CN(CC3CCCO3)c3nc4ccccc4nc32)c1` (stereo not given) was “inactive”.
The value for `COc1ccc2oc(C(=O)N(CC(C)C)C3CCS(=O)(=O)C3)c(C)c2c1` (stereo not given) was “inactive”; that for `CC12CCC(C(=O)N3CCN(c4ncccn4)CC3)(c3nc4ccccc4nc31)C2(C)C` (stereo not given) was 4.11 µM (active); that for `COc1ccc2[nH]c3nc(SCC(=O)NC4CC4)nnc3c2c1` was “inactive”.
The value for `COc1ccc(C)cc1NC(=O)C(OC(=O)c1cccc(S(=O)(=O)N(C)c2ccccc2)c1)c1ccccc1` (stereo not given) was “inactive”; that for `CC(C#N)(NC(=O)CN1CCN(S(=O)(=O)c2cc(C(F)(F)F)ccc2Cl)CC1)C1CC1` (stereo not given) was “inactive”; that for `COc1ccc(NC(=O)CN2C(=O)C(c3ccccc3)=NC23CCCCCC3)cc1OC` was 23.1 µM (active).
Turning to `COc1ccc(C)cc1Nc1nc(C)nc2c1oc1ccccc12`, the Potency was 5.17 µM (active).
In the case of `O=C(CC(=O)Nc1ccc(Cl)c(Cl)c1)N/N=C/c1ccc(O)cc1`, the Potency result was “inactive”.
The value for `Cc1sc2ncn(CC(=O)NCCCC(=O)N(C)Cc3ccccc3)c(=O)c2c1C` was “inactive”.
On to `COC(=O)C(C)Sc1ccc2nnc(-c3cccc(F)c3)n2n1` (stereo not given), for which the Potency entry was “inactive”.
In the case of `COc1ccc(C(=O)N2CCc3cc(OC)c(OC)cc3C2c2cccc([N+](=O)[O-])c2)cc1` (stereo not given), the Potency result was “inactive”.
The value for `O=C1NCC(=O)N(Cc2ccccc2)/C1=C/c1ccccc1` was “inactive”; that for `CCCCNC(=O)c1cn(CC)c2cc(N3CCN(C(=O)c4ccco4)CC3)c(F)cc2c1=O` was 14.6 µM (active); that for `O=C(NCCc1ccco1)C(=O)NCCC1CCCCN1S(=O)(=O)c1ccccc1` (stereo not given) was “inactive”.
In the case of `CCOc1ccccc1NC(=O)CCS(=O)(=O)c1cccc2nsnc12`, the Potency result was “inactive”.
The value for `COc1ccc(NC(=O)CSc2nnc(-c3cccs3)n2Cc2ccco2)cc1OC` was 20.6 µM (active); that for `CN(CC(=O)Nc1ccc(C(N)=O)cc1)S(=O)(=O)c1ccc2c(c1)OCCO2` was “inactive”; that for `COc1ccc(S(=O)(=O)N2CCCCC2)cc1NC(=O)C1CC(=O)N(c2ccc3c(c2)OCCO3)C1` (stereo not given) was “inactive”.
With `Cc1cc(C)c2[nH]c(=O)c(CN(Cc3ccccc3)C(=S)NCCCN(C)C)cc2c1` the entry was “inactive”; with `COc1ccc(NC(=O)C2CCC(CNc3c(N4CCCCC4)c(=O)c3=O)CC2)c(OC)c1` (stereo not given), 7.3 µM (active); with `CC(C)(O)C#Cc1ccc(CN2CCC(CO)(CCc3ccccc3)CC2)cc1`, “inactive”.
Take `COc1ccc(-c2csc(NC(=O)c3ccc(N4C(=O)CCC4=O)cc3)n2)cc1OC`: the Potency result is “inactive”.
With `CCCNC(=O)Nc1ccccc1C(=O)Nc1ccc(OC)cc1` the entry was “inactive”; with `CC(Oc1ccc(F)cc1)C(=O)Nc1cc(S(=O)(=O)N2CCOCC2)ccc1N1CCN(C)CC1` (stereo not given), “inactive”.
The value for `CCN(CC)S(=O)(=O)c1ccc(N2CCOCC2)c(NC(=O)c2ccc(=O)n(C)n2)c1` was “inactive”; that for `O=S(=O)(c1cccs1)N1CCN(CCOc2ccccc2)CC1` was “inactive”.
With `CC(C)(C)OC(=O)N1CCC(C(=O)NNC(=O)c2ccc(Cl)cc2Cl)CC1` the entry was “inactive”; with `CC(Oc1cc2oc(=O)c3c(c2cc1Cl)CCCC3)C(=O)NCc1ccncc1` (stereo not given), “inactive”.
Take `CCOc1ccc(NC(=O)CN(C)C(=O)COc2cccc(CC)c2)cc1OCC`: the Potency result was “inactive”.
With `CC(=O)Nc1ccc(S(=O)(=O)Nc2nc(-c3ccc(C(C)(C)C)cc3)cs2)cc1` the entry was “inactive”; with `Cc1cc(C(=O)OCC(=O)N2c3ccccc3NC(=O)C2(C)C)c(C)n1-c1ccccc1`, 29.1 µM (active).
With `CCCCC[C@@H]1C=C(C(=O)O)[C@H](c2ccc(C#N)cc2)N1S(=O)(=O)c1ccc(C)cc1` the entry was “inactive”; with `COc1cccc(OCC(O)CN2CCN(CCO)CC2)c1` (stereo not given), “inactive”.
With `Cc1noc(C)c1S(=O)(=O)N(C)C[C@H]1Oc2ccc(NC(=O)C3CCCCC3)cc2C(=O)N([C@H](C)CO)C[C@@H]1C` the entry was “inactive”; with `COc1ccc(S(=O)(=O)N2CCOCC2)cc1NC(=O)CSc1cc(C)ccc1C`, “inactive”.
Consider `CCOc1ccc(C(=O)CCC(=O)Nc2ccncc2)cc1`, for which the Potency entry is “inactive”.
With `COc1ccccc1NC(=O)Nc1nc(CC(=O)Nc2ccccc2F)cs1`, the Potency entry is “inactive”.
With `COC(=O)c1cc(S(=O)(=O)N2CCN(c3cc(C)ccc3C)CC2)c[nH]1` the entry was “inactive”; with `Cc1cc2occ(CC(=O)NNC(=O)c3ccccc3F)c2cc1C`, “inactive”; with `CCOC(=O)C1=CN(Cc2ccc(Br)cc2)S(=O)(=O)N(C)C1C` (stereo not given), “inactive”.
Turning to `Cc1ccc(C(=O)OCC(=O)N2CC(C)CC(C)C2)cc1S(=O)(=O)N1CCCCC1` (stereo not given), the Potency entry is “inactive”.
The value for `CSc1nc(-c2ccccc2)nc(C(Cl)Cl)n1` was 20.6 µM (active); that for `COc1ccc(NC(=O)CN(C)C(=O)c2ccc(COc3ccccc3)o2)cc1` was “inactive”; that for `CN(CCc1ccccc1)C(=O)c1cccc(NC(=O)Cc2ccc([N+](=O)[O-])cc2)c1` was 13 µM (active).
With `O=C(CN(CC1CCCO1)C(=O)CNS(=O)(=O)c1ccc(Cl)cc1)NCc1ccccc1` (stereo not given) the entry was “inactive”; with `O=C1[C@H]2[C@@H](c3ccc(Cl)cc3)N3C(=O)N(c4cccc(F)c4)C(=O)[C@@]3(Cc3ccccc3)[C@H]2C(=O)N1C1CCCCC1`, “inactive”.
